Laboratory results taken from PubChem BioAssay AID1508600 (Functional Genomics Laboratory (NCATS/FGL), 2020).
The campaign covered roughly 53,000 sequences. About 3,700 (7%) were called active.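 How the source made its calls: active means gene knockdowns whose robust z-score for IL-1 alpha signal is at least 2 or at most -2, so actives lie on both sides; inactive means the rest.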 Only a selection was taken, and actives are over-represented in it overall.

Test: Components of the Cytosolic LPS Sensing Pathway: Gene Identification via Genome-wide siRNA Screen;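 further: robust z of the log signal after scaling to non-targeting control siRNA wells of the plate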
Settings: RAW264.7 macrophages, IL-1a HTRF, actives lie on both sides, screened at 100 nM (by protocol), cells primed 5 h with Pam3CSK4 first
Method in brief: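 Supernatant IL-1a by HTRF from RAW264.7 cells primed with Pam3CSK4 (5 hours) and transfected with LipidA (24 hour) after 48h siRNA knockdown at 100 nM; cell viability checked with CellTiter-Glo.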

z-score, inactive:
GGUGGAACAGGCAGAAUUCTT against Syn2 1.92, GGACCUUUUUAUCCAACGCTT against Mcts2 0.46, GGCAAUUUGGAUACCAGGATT against Zfp24 -0.563, GCAUCUCCUGCCAAAGCAGTT against Ms4a2 -0.381, GGCUCAGGCAUUGUAACCATT against Dnm3 -0.177, CCAUCCAGCUUUCAUUAAATT against Nckap1l 0.508, GGGUGCAGUGGAGUCUAUUTT against Smc1a -1.31, GCAUGUGGAGAAGAUGAGGTT against Tas2r143 0.793, GGAUUUCUACCAGCUCGUGTT against Pop5 1.62, CCGGAUUCGAGAGGUGAUGTT against Lrrc52 0.0804, CCACAUCCUGACUACUACATT against Sumo2 -1.14, GGGUUACCAGACUAACAAATT against Stfa3 0.763, GGCACUUUGUGGCAAAUCUTT against Pcdhb1 0.742, GGAAGUGAUUCUGCUAUGUTT against Cenpn -1.69, GGAGUCCAAGUUUAAGGAATT against 4930522H14Rik -1.65, GGUAAUGGGACUUGGUAGGTT against Olfr1338 -0.056, GGACUAAGCAAUCUCUUUUTT against Gspt2 0.81, GGGACUGGAUUUCUGUAUUTT against Derl1 -0.694, CCACUGUCCCUAAGGUACUTT against Olfr161 -0.292, GGACAAACAGGGAGAAAGATT against Mogat2 -0.091, GCCUGUAUAGAUGCUAUUCTT against Setd1a -0.894, GGAAUAUCGGACUUUUUCATT against Mis18bp1 0.635, GGAUGUUCUACUGCUACACTT against Dtwd1 -0.706, GGAUCACACUAGUAUUUUCTT against Sertad2 -0.923, CCAAAGCUAGGUCAUUUUATT against Slc31a2 0.72, CCGUAAGUCUCGGAUCUCCTT against Plcxd1 0.373, GGAAGUUUACCAGUCUAUCTT against Pik3c2a 1.4, GGACUAAAUAGGUUUACCATT against Alx1 1.26, GCGAACAACCACGUUUUUCTT against Ddx18 0.388, GGGAUUCCACGGAUACUGUTT against Rnase13 -0.858, CCAUCAAAGUCAUCGACGGTT against Birc6 -0.427, GCCCAUUGAGUUUGAUUCATT against Itgav 1.57, GGACAGAGUUUUCAUUUUGTT against Rptn -1.51, GCGUAUUUCCUUUCGGAGUTT against Exoc3 0.116, GGUGGAAGAUUAGUGACUUTT against Trim38 1.63, GCUGUUCCUCUUUCUUUCUTT against Olfr522 0.315, GGGUAUGACAACAAACUUCTT against Gabrg2 -0.422, CCUGGAUACCUUCAACUAUTT against Galnt14 -0.209, GGCCAAGUUCCUUUGCAUATT against Lacc1 0.274, GGCAUUAUGAGCAUCUCGGTT against Tnfrsf11a -0.394, CCUUCAAGAUAAAUUGACATT against Tango6 0.755, GGGAACUUUCCUCAAGUCUTT against Phactr3 0.107, ACCCUUUUGUUUACACUCUTT against Olfr763 -0.76, GGCCAUCACACACAGAAACTT against Pla2g2f -0.505, GGAAUAGGAGCAAGUGUACTT against 9930021J03Rik 1.03, CGAUGGCUUGGUUCCAUUUTT against Tcaf3 -0.0976, GGACCUAUAGUUCAACAAGTT against Pcf11 1.08, GGCAUAGGACUAGAAGCAGTT against Rsrc2 -1.54, GCGUGGCUGUCAUGUAUUUTT against Olfr231 0.247, GCUGAUCGCUUUGAUUCGATT against Fkbp11 -0.495, GCUAUCACUUUUCAUUAGATT against G0s2 -0.902, GGAAUGUGUUGAAAUAUGATT against P4ha3 0.0288, CCACCUUUCGUGCAUUAUCTT against Coro6 1.32, GGAAAUGUGGUAAUUCCGATT against Cd44 0.256, GGUCAAGUAACAUGGUUUGTT against Rundc3b 0.282, CGGGCUGGAAGAAAUCUCUTT against Rhox3a 0.771

z-score, active:
GGUCAUACAUGUGAAGACATT against Tsr2 2.01, CGAACGAUUGAAGAUUUCUTT against Nat3 2.81, GCGAAUCAGCACUUAUGGATT against Cd2ap 2.65, GCCAGACUGGAGGUAAAAUTT against Serpinb10 -2.24, GGAUGCACUCAAGAAUUACTT against Ccdc65 2.11, GUUACAGCUGCCUUUGUUUTT against Olfr893 -2.49, CCCACUGGUGUACGUGAUCTT against Bdkrb2 2.21, GGAUACUCUCAGGACGUGATT against Ncbp2 -2, GGACCAUCCCUGCUUAAUGTT against Brat1 -2.09, GGGUGACAUGGUGACCAUCTT against Matk 3.54, GGUCAUGGAUGUCACAGAGTT against Mink1 -2.17, GGUGGCCAUUCUUCUGUUCTT against Dynll1 2.19
